proKLK7 act = activators of human kallikrein-7 zymogen. P49862. purified proKLK7, EDANS-DABCYL substrate fluorescence; 100% is mature enzyme control, 0% vehicle. activation, % at 7 µM. 370,000 compounds, 0.9% hits;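 active = activation above the mean of all tested compounds plus 3 SD, computed per campaign excluding outliers beyond control limits, cut at about 13% in these data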
ADAM17 inh = inhibits human ADAM17. recombinant ADAM17, EDANS/DABCYL FRET peptide cleavage. inhibition, % at 6.95 µM. 370,000 compounds, 0.83% hits. AID 720648;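 active = inhibition above the mean of compounds lying between control limits plus 3 SD, set per campaign, cut at about 8.5% in these data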;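 note: 0% = DMSO-only wells as the low control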
FGF22 binding = shifts melting point of recombinant human FGF22 | activity (Tm shift, normalised), % at 9.99 µM | AID 651658 | recombinant FGF22 thermal shift, SYPRO orange fluorescence; percent of sucrose octasulfate shift, DMSO zero | 340,000 compounds, 1.5% hits | Q9HCT0;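 active = mean Tm shift, scaled 0 neutral to 100 positive control, at about 1.3% or above, every replicate too, limit read from the data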
Ecoli rRNA inh = selective bacterial rRNA inhibition in E. coli | AID 720706 | 350,000 compounds, 1.6% hits | E. coli WT GFP vs humanized-ribosome RFP mutants, fluorescence, 24 h; hits give low values; DMSO median 0, no signal -100 | GFP signal change (wild-type ribosome), % (no concentration beside the values);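 active = significant combined selectivity score with lowered wild-type GFP, culture density cut under 30%, mutant RFP and density less affected; inactive = any of these conditions unmet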
ADAM10 inh = ADAM10 inhibition, QFRET primary screen. inhibition, % at 7 µM. 370,000 compounds, 0.62% hits. O14672. recombinant ADAM10, EDANS/DABCYL FRET peptide cleavage, 3 h;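 active = inhibition above a per-campaign cutoff equal to the mean of compounds falling between control-based bounds plus 3 SD, cut at about 20% in these data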;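 note: 0% = DMSO wells while the 100% control is not disclosed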
Target sequence (O14672 214-748 limits assumed): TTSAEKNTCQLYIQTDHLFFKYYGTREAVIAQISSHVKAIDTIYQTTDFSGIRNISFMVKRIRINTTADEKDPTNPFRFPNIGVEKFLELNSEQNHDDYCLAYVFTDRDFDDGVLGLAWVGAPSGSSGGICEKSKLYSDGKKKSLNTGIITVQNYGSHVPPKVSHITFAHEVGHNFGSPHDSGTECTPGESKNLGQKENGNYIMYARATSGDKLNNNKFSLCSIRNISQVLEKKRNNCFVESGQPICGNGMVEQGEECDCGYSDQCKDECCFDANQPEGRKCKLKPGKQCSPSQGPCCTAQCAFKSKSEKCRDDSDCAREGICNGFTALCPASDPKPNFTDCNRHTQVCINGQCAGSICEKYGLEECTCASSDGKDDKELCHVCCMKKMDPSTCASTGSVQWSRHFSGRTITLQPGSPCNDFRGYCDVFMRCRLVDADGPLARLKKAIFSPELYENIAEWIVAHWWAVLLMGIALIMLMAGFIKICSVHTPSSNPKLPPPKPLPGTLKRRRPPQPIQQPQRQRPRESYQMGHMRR
An asterisk follows results filed as active; . = no result given; ! = repeats disagree. Only some compounds are listed: those with a hit (about 3.8% of all), similar ones and a draw of the others.

SMILES | proKLK7 act | ADAM17 inh | FGF22 binding | Ecoli rRNA inh | ADAM10 inh
O=C(CCS(=O)(=O)c1ccccc1)N1CCN(c2ccccc2F)CC1 | 0 | 1 | 0 | 3 | -4
CC(=O)c1sc2nc(CSc3nncn3C)[nH]c(=O)c2c1C | -1 | -20 | 44* | . | -54
CCCn1c(SCc2ccc(C(=O)OC)o2)nc2ccccc2c1=O | 0 | 2 | 0 | 5 | 10
O=C(O)CSc1ccc(Oc2ccc(SCC(=O)O)cc2)cc1 | 0 | -1 | 43* | 24 | -1
O=C(COc1ccc2ccccc2c1)Nc1nccs1 | -1 | -4 | 0 | -22* | 4
CNC(=S)N/N=C/c1c(C)nn(-c2ccccc2)c1Cl | 0 | -2 | . | . | 4
O=S(=O)(Cc1ccccc1)NCC[C@@H]1CC[C@@H](NS(=O)(=O)c2ccc(F)cc2)[C@H](CO)O1 | . | . | . | 0 | .
O=C(CN1C(=O)NC2(CCCCCCC2)C1=O)NCc1cccs1 | -1 | -3 | 0 | -5 | 7
CCCNC(=O)Nc1ccc2c(c1)C(=O)N(C)C[C@H](OC)[C@@H](C)CN(Cc1cncnc1)[C@H](C)CO2 | . | . | 0 | 0 | .
O=C(O)c1ccccc1CSc1nc2ccccc2n1Cc1ccccc1C(=O)O | 1 | 1 | 44* | 16 | 4
Nc1ccccc1SCC(=O)Nc1nc(-c2ccccc2)cs1 | 0 | -4 | 1.5* | -32 | -6
COc1ccc(-c2ccc3c(c2)[C@@H]2[C@@H](CCN2S(=O)(=O)c2ccccc2C)[C@H](CO)N3)cc1 | . | . | 0 | 2 | .
Cc1ccc(NC(=O)COC(=O)C2CC3C=CC2C3)cc1S(=O)(=O)N1CCCCC1 (stereo unspecified) | 0 | 4 | 0 | -26* | 7
CC(C)CNC(C)C(=O)Nc1ccc(S(N)(=O)=O)cc1 (stereo unspecified) | 0 | 0 | 43* | 10 | 0
CCCC#Cc1ccc2c(c1)O[C@H](CN(C)C)[C@@H](C)CN([C@H](C)CO)S2(=O)=O | . | . | 0 | 1 | .
O=C(OCc1nnc(-c2ccccc2)o1)c1ccccc1 | 0 | -1 | 43* | . | 0
Cc1ccc(S(=O)(=O)NN2C(=O)c3ccccc3NC2c2ccccc2O)cc1 (stereo unspecified) | 3 | -17 | 0 | 16 | -53
COCC#Cc1ccc2c(c1)O[C@H](CN(C)CC1CCOCC1)[C@@H](C)CN([C@@H](C)CO)S2(=O)=O | . | . | 0 | -3 | .
N#Cc1ccccc1NC(=O)CSC1=Nc2ccccc2C2CC=NN12 (stereo unspecified) | 0 | 1 | 44* | 12 | -2
COc1ccc(S(=O)(=O)N2CCC3(CC2)CN(C(=O)c2cccnc2)[C@H](CO)c2c3c3ccc(OC)cc3n2C)cc1 | . | . | 0 | -4 | .
CCOC(=O)C(C)C1(O)c2ccccc2-c2ncccc21 (stereo unspecified) | 0 | -5 | . | 19 | 5
CCN(CC)c1ccc2cc(C(C)=O)c(=O)oc2c1 | 0 | -10 | . | 7 | -51
S=C(NCCc1ccccc1)Nc1nccs1 | 0 | -1 | 0 | -22* | 15
O=[N+]([O-])c1ccccc1-c1ccc(CN2CCN(c3ccccc3)CC2)o1 | -1 | -14 | 0 | -36* | -44
O=C(N/N=C/c1ccccc1O)c1cccc2ccccc12 | -1 | -4 | 0 | -35* | -7
SMILES | proKLK7 act | ADAM17 inh | FGF22 binding | Ecoli rRNA inh | ADAM10 inh
CN(C)c1ccc(N=Nc2ccccc2Br)cc1 | 0 | -5 | 0 | -12 | 7
COc1ccc2nc(N/C(N)=N/C(=S)Nc3ccccc3)nc(C)c2c1 | 2 | -27 | 4.1* | -8 | -75
O=C(NCc1ccccc1)c1nc2ccccc2s1 | 0 | 0 | 0 | -30* | -5
Cc1ccccc1CSCC(=O)Nc1ccccc1F | -1 | -2 | 1 | -25* | -3
CCOC(=O)C1(CCOc2ccccc2)CCN(Cc2ccncc2)CC1 | -1 | -3 | 0 | -11 | -6
CC(=O)Nc1cccc2c1O[C@H](CN(C)C(=O)OC(C)(C)C)[C@H](C)CN(C)C2=O | . | . | . | 1 | .
O=C(Nc1ccc(F)cc1)N[C@@H]1CC[C@H](CCNS(=O)(=O)c2cccc(Cl)c2)O[C@H]1CO | . | . | 0 | -3 | .
CCC(=O)N[C@H]1C=C[C@H](CC(=O)NCC2CC2)O[C@@H]1CO | . | . | . | 2 | .
Cc1cc2nc(SCC(=O)Nc3ccccc3C(=O)O)[nH]c2cc1C | 0 | -8 | 2.2* | -12 | -23
COc1ccc(S(=O)(=O)N(C)C[C@@H]2Oc3ncc(-c4ccncc4)cc3C(=O)N([C@@H](C)CO)C[C@@H]2C)cc1 | . | . | 0 | 0 | .
CCN1C(=O)C(C)C=C(C)C=C1C (stereo unspecified) | 0 | -1 | 44* | 8 | 2
CCCCN1C2=NCCCN2c2ccccc21 | 1 | -4 | . | . | 0
CCOC(=O)C1(Cc2cccc(Cl)c2)CCCN(C(=O)c2ccco2)C1 (stereo unspecified) | 1 | 6 | 0 | -4 | 1
COc1ccc(/C=C(/C#N)S(=O)(=O)c2ccc(C)cc2)cc1 | 0 | -1 | . | . | 0
Cc1nnc(SCC(=O)N(C)C2CCCCC2)s1 | 0 | -3 | 44* | 7 | 4
O=C(O)c1ccc(N2C(=O)c3ccccc3C2=O)cc1[N+](=O)[O-] | 0 | -1 | 43* | 2 | -8
CC[N+](CC)(CCCCS(=O)(=O)[O-])CCNP1(=O)C=C(c2ccccc2)OC(c2ccccc2)=C1 | 0 | -2 | 44* | 16 | 0
Cc1ccccc1NC(=O)c1cc([N+](=O)[O-])ccc1NCCN1C(=O)CCC1=O | 0 | -2 | 43* | 1 | -4
Cc1c(C(=O)NCCSCc2c(F)cccc2Cl)cnn1-c1ccc(F)cc1 | 0 | 2 | 0 | -36* | 5
O=C(C1CC1)N1C[C@@H]2N[C@H](C1)C2c1ccc(-c2cccc(F)c2)cc1 (stereo partly specified) | . | . | 0 | 3 | .
CCN(Cc1ccccc1)S(=O)(=O)c1ccc(C(=O)N(CCCN(C)C)c2nc3c(F)cccc3s2)cc1 | 0 | 3 | . | -48* | 1
COc1ccc(NC(=O)Nc2ccc3c(c2)C(=O)N([C@H](C)CO)C[C@H](C)[C@@H](CN(C)Cc2ccc(Cl)c(Cl)c2)OCCCC[C@@H](C)O3)cc1 | 0 | 5 | 1 | 3 | 21*
O=C(CCN1CCCCC1)NCC[C@@H]1CC[C@H](NC(=O)C2CCOCC2)[C@H](CO)O1 | . | . | 0 | 0 | .
